Experimental data from PubChem BioAssay AID493194 (Broad Institute, 2011).
Results with a measured potency or affinity are listed apart. Inconclusive results are not listed. Activity calls are given as the source filed them.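 The calls were made as follows: active = a valid curve of falling signal whose half-effect concentration is at most ten times the top tested dose; inconclusive = flat curve at 30 to 70% inhibition, or poor fit; inactive = signal rise, flat within 30%, or potency beyond limit.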

Target: Scavenger receptor class B member 1 (Mus musculus) (UniProt Q61009)
Sequence (Q61009 whole entry, looked up): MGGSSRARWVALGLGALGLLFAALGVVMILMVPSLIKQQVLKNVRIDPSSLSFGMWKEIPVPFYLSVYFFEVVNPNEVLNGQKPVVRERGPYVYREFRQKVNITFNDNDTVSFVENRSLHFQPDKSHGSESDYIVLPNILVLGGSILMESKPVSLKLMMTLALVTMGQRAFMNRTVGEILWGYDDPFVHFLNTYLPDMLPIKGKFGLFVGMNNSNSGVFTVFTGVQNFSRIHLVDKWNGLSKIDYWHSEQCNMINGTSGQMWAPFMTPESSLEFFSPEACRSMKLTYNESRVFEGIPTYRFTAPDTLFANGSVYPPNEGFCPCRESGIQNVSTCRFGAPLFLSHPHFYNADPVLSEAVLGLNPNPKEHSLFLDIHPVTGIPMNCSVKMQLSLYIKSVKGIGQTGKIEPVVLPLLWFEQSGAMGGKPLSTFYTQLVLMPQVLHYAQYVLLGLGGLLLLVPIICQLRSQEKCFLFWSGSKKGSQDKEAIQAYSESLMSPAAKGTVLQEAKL
Assay: mouse SR-BI DiI-HDL uptake blockers – ldlA[mSR-BI] cells, fluorescence, cherry pick, dose response (AID 493194);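 also: CHO cells lacking LDL receptor and overexpressing mouse SR-BI; cellular uptake of fluorescently labeled HDL measured as cell fluorescence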
Details: CHO ldlA[mSR-BI] DiI-HDL uptake fluorescence, 3 h; series mostly up to 35 µM

outcome, inactive:
O=C(C1=COCCO1)N(Cc1nnc(-c2ccccc2Cl)o1)C1CC1, CC(=O)c1c(C)[nH]c(C(=O)Nc2ccc(C)c(S(=O)(=O)Nc3ccc(C)cc3C)c2)c1C, COC(=O)c1ccc(C(=O)Nc2nc3cc(N)c(C)cc3s2)cc1, COc1cccc(-c2csc(N3CCN(C(=S)Nc4cccc(C)c4)CC3)n2)c1, CN1CCC2CC1c1cc(-c3ccc(C(F)(F)F)cc3)ccc12 (centres undefined), Cc1c(Cl)cccc1S(=O)(=O)N1CCC(C(=O)NNC(=O)C2CC2)CC1, Cc1c(C(=O)CN2CCCC(C)(C)C2)c2ccccc2n1C, CCOC(=O)C1=C(CNCCOc2ccc(OC)cc2)NC(=O)NC1c1ccc2c(c1)OCO2 (centres undefined), Cn1nc(-c2ccc(Cl)cc2)c2cc(C(=O)NCCCN3CCOCC3)sc21, Cc1cccc(-c2ccc3c(c2)C2CC3CCN2C(=O)OCc2ccccc2)c1 (centres undefined), Cc1nn(Cc2ccccc2)c(C)c1NC(=O)c1cc2nc(-c3ccco3)cc(C(F)(F)F)n2n1, CCCCC(=O)Nc1nc(C)c(-c2csc(Nc3ccc(Cl)cc3)n2)s1, CCN(C(=O)COC(=O)c1c(C)c(-c2ccccc2)nc2ccccc12)C1CCS(=O)(=O)C1 (centres undefined), CN(C(=O)COC(=O)CCc1c[nH]c2ccccc12)c1ccccc1, Cc1cc2oc(=O)cc(CN3CCN(C/C=C/c4ccccc4)CC3)c2cc1O, CCC(C)NC(=O)Cn1cc(S(=O)(=O)N2CCN(c3ccccc3F)CC2)c2ccccc2c1=O (centres undefined), COC(=O)[C@@]1(Cc2ccc(F)cc2)[C@H]2c3cc(C(=O)N4CCCC4)n(CCCNc4ncc(C(F)(F)F)cc4Cl)c3C[C@H]2CN1C(=O)c1ccccc1, CCOc1ccc(NC(=O)CN2CCN(CC(=O)Nc3ccc(C(=O)OC)cc3)CC2)cc1, CCn1nc(C)c(CN2CCc3c([nH]c4ccccc34)C2c2ccc(F)c(OC)c2)c1C (centres undefined), COc1ccc([C@H]2/C=C\CN(S(=O)(=O)c3ccc(C)cc3)[C@@H](C)C(=O)N2Cc2ccc(F)cc2)cc1, N#Cc1ccc(C(=O)N2CCC3CC2c2cc(-c4ccc(F)cc4)ccc23)cc1 (centres undefined), O=C1C2CCCN2C(=O)N1CCCN1CCN(c2ccc([N+](=O)[O-])cc2)CC1 (centres undefined), COc1ccc(N2CC(C(=O)NCCC3=CCCCC3)CC2=O)c(OC)c1 (centres undefined), CCOC(=O)c1[nH]c2c(c1-c1ccccc1)C(=O)CC(c1ccc(Cl)cc1)C2 (centres undefined), COc1ccc(CCC(=O)Nc2ccc(-c3noc(-c4ccc(OC)c(OC)c4)n3)cc2)cc1, CCc1cc(CNC(=O)C2CCC(=O)N(CCc3cccc(F)c3)C2)on1 (centres undefined), CN(Cc1ccc(OC(F)F)cc1)C(=O)c1ccccc1Sc1ccccc1C#N, CC(=O)c1ccc(N2CCN(C(=O)/C=C/c3ccc(S(=O)(=O)NCc4ccco4)cc3)CC2)cc1, Cc1ccccc1C(=O)NC1CC2CCCC(C1)N2C(=O)Nc1ccccc1 (centres undefined), CC(CCc1ccccc1)NC(=O)C1CCN(C(=O)c2sccc2-n2cccc2)CC1 (centres undefined), COc1ccc(CN2CCN(C(=O)c3ccc(S(=O)(=O)NCc4ccco4)cc3)CC2)cc1F, O=C(Nc1cccc(NC(=O)c2ccccc2Cl)c1)c1ccc(F)cc1, O=C(c1ccc(-n2nc(C(F)(F)F)c3c2CCCC3)cc1)N1CCOCC1, CCC(C(=O)NC1CCCC1)N(C(=O)Cn1nnc(-c2ccc(OC)c(OC)c2)n1)c1cccc(O)c1 (centres undefined), CCCC(=O)N1CCc2cc(-c3nc(N)sc3C)ccc21, Cc1c(C(=O)Nc2ccc(Cl)cc2)c2ccccn2c1CCc1ccncc1, c1ccc(COn2c(-c3ccccc3)nc3c2CCc2nonc2-3)cc1, COC(=O)C1C(=O)c2c([nH]c(C(=O)OC3CCCC3C)c2C)CC1C (centres undefined), CC(C)(C)NC(=O)N1CCN(c2ncccc2C(F)(F)F)CC1
